Screens from PubChem.
The list is not random: actives were taken first. Their share in the collection is about 3.1%.
esBAF inh: Bmi1 luciferase reporter increase in mESCs, primary screen, esBAF inhibitor project, mouse ES cells, Bmi1 luciferase knock-in, single point; 24 h; 100% = twice the neutral-well signal; reporter increase, % at 12.5 µM; 350,000 compounds, 2% hits; in the data active = activation above about 40%; inconclusive = no clear call, values can overlap the other calls;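 note: 0% = median of the plate's neutral control wells and 100% = double that signal; a rise in the Bmi1 reporter signal indicates esBAF inhibition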
C2C12 statin: suppressors of statin myotoxicity in C2C12 myotubes, primary screen, cell-based, single point, plate reader; AID 602340, 2012; C2C12 myotubes + simvastatin, ATP luminescence, 48 h; scaled: DMSO 0, geranylgeraniol control 100; rescue of ATP level, % at 7.49 µM; 330,000 compounds, 0.78% hits;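 active = mean ATP rescue above about 67%, or every replicate alone reaching that limit, limit read from the data, passing the limit was not always enough; inconclusive = no clear call, values can overlap the other calls; inactive = mean under the limit and some replicate under it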;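 note: myotubes were challenged with 10 µM simvastatin during compound exposure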
MITF act: activators of MITF-driven TRPM1 promoter reporter, primary screen, cell-based, SK-MEL-5, luciferase, single point. SK-MEL-5 TRPM1-promoter luciferase, 24 h; % of positive control, neutral wells = 0. activation, % at 12.5 µM. 300,000 compounds, 0.75% hits. AID 588334, 2011;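 active = mean activation of at least 80% with every replicate also reaching 80%; inconclusive = mean reaches 80% but some replicate falls short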;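 note: 0% = neutral control wells and 100% = parthenolide positive control wells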
Rtt109 HAT inh: inhibitors of C. albicans Rtt109/Vps75 HAT, primary screen, biochemical, ThioGlo CoA-SH fluorescence, plate reader; purified Rtt109/Vps75, 4 h; 330,000 compounds, 0.16% hits; AID 540336, 2011; inhibition, % at 34.9 µM; Histone acetyltransferase RTT109 (Candida albicans (strain SC5314 / ATCC MYA-2876)), …;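 active = inhibition of at least 50% in every replicate; inconclusive = best replicate reaches 50% inhibition but some replicates fall short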
Target sequence (Q5AAJ8 whole entry, looked up): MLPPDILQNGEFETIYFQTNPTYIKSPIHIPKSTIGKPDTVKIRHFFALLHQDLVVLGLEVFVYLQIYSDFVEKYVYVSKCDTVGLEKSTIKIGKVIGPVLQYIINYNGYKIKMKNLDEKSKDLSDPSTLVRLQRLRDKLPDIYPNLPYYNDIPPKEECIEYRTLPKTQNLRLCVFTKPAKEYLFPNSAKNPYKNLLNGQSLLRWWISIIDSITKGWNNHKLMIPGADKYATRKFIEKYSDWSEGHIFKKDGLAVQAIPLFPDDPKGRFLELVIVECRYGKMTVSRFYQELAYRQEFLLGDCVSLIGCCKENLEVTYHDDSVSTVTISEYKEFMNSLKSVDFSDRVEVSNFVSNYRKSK
Wnt bcat act: Wnt/beta-catenin pathway activators, primary screen, cell-based, plate reader, single point; Wnt/beta-catenin reporter cell assay, activator; activation, % at 9.35 µM; 300,000 compounds, 1.2% hits; in the data active = activation above about 30%, passing the limit was not always enough; inconclusive = no clear call, values can overlap the other calls;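 note: 0% = neutral control wells and 100% = positive control wells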
An asterisk follows results filed as active; ? = inconclusive; . = no result shown.

SMILES	esBAF inh	C2C12 statin	MITF act	Rtt109 HAT inh	Wnt bcat act
COc1ccccc1N=Nc1ccc(O)c2ncccc12	64*	-24	1	-12	16
C[C@@H]1CN([C@H](C)CO)C(=O)c2cc(NC(=O)NC3CCCCC3)ccc2O[C@@H]1CN(C)C(=O)Nc1ccccc1	0	23	.	.	.
O=C(C[C@@H]1CC[C@@H]2[C@H](COC[C@H](O)CN2Cc2cccc(Cl)c2)O1)NCC1CCCCC1	24	27	.	.	.
C[C@H](CO)N1C[C@H](C)[C@H](CN(C)C(=O)Nc2ccc(F)cc2)Oc2ccc(NC(=O)C3CCCCC3)cc2CC1=O	5	-10	.	.	.
Cc1ccc(S(=O)(=O)N[C@@H]2C=C[C@@H](CC(=O)NC3CCCCC3)O[C@@H]2CO)cc1	-1	0	.	.	.
CCCN(C)C[C@H]1OCCCC[C@H](C)Oc2ccc(NC(=O)c3ccncc3)cc2C(=O)N([C@H](C)CO)C[C@H]1C	2	-25	.	.	.
CO[C@@H]1CN(C)C(=O)c2cc(NC(C)=O)ccc2OC[C@@H](C)N(Cc2cccc(F)c2)C[C@H]1C	-3	-7	.	.	.
Cc1ccc(C(=O)Nc2ccc(NC(=O)c3ccco3)c(C)c2)cc1	28	-5	91*	22	13
COc1ccc(C(=O)O/N=C(\N)c2ccc(OC)c(OC)c2)c(OC)c1	56*	-1	54	.	.
CSCC[C@H](NC(=O)[C@@H]1Cc2ccccc2CN1)C(=O)NC[C@H]1CC[C@H](C(=O)O)CC1	-1	-3	92*	-17	0
COc1ccc(C(=O)CNc2cccc(F)c2)cc1	63*	17	72	-12	19
FC(F)Oc1ccc(C2N=C(c3ccccc3)NO2)cc1 (stereo not given)	.	.	117*	-10	34*
COc1ccc(N2C(=O)c3cccc4c(N(C)CCO)ccc(c34)C2=O)cc1	43*	-5	.	-7	3
Cc1cc(Cl)ccc1OCC(=O)Nc1ccccc1C(=O)N1CCOCC1	-7	0	14	-8	0
C[C@H]1CN([C@@H](C)CO)C(=O)c2cccc(NC(=O)Nc3ccc(F)cc3)c2O[C@H]1CN(C)C(=O)Nc1ccc(C(F)(F)F)cc1	3	-141	.	.	.
CC(=O)c1cccc(NC(=S)NC(=O)C(C)C)c1	3	0	2	6	36*
Oc1ccc(-c2nccc(-c3ccc(F)cc3)n2)cc1	?	5	92*	11	17
Cc1noc(C)c1S(=O)(=O)Nc1ccc2c(c1)CC(=O)N([C@H](C)CO)C[C@@H](C)[C@@H](CN(C)S(=O)(=O)c1cccs1)O2	5	7	.	.	.
O=C(Oc1ccc(Cl)cc1)N1CCCCC1	50*	-7	.	8	.
C[C@@H]1CCCCO[C@H](CN(C)C(=O)Nc2ccc(F)cc2)[C@H](C)CN([C@@H](C)CO)C(=O)c2cc(NC(=O)Cc3ccccc3)ccc2O1	-1	87*	.	.	.
CCOc1ccc(S(=O)(=O)N2CCN(C(=O)CN3C(=O)NC(C)(C)C3=O)CC2)cc1	-10	-1	8	-6	47*
O=C(O)CC(c1ccccc1)n1cccc1 (stereo not given)	-7	115*	-1	2	-4
COc1ccccc1/C=N/N1C(=O)C2C3C=CC(CC3)C2C1=O (stereo not given)	-2	-2	-3	15	0
O=C(Cc1ccccc1)N1CCC(c2ccccc2)C1 (stereo not given)	46*	15	45	1	1
O=c1c(-c2ccccc2)nc(-c2ccccc2)cn1O	54*	-26	33	12	.
SMILES	esBAF inh	C2C12 statin	MITF act	Rtt109 HAT inh	Wnt bcat act
CCCC(O)C#Cc1cnc2c(c1)C(=O)N([C@H](C)CO)C[C@H](C)[C@H](CN(C)Cc1ccc3c(c1)OCO3)O2 (stereo not given in full)	3	27	.	.	.
C[C@H](O)C#Cc1ccc2c(c1)O[C@@H](CN(C)C)[C@@H](C)CN([C@H](C)CO)S2(=O)=O	-1	45	.	.	.
Cc1cccc(NC(=O)Nc2cccc(C#N)c2)n1	50*	0	44	2	8
CN1CCN(/N=C/c2ccc(N(c3ccccc3)c3ccccc3)cc2)CC1	-1	-7	13	-8	0
Cc1ccc(-c2ccc3c(c2)O[C@H](CN(C)Cc2cccnc2)[C@H](C)CN([C@@H](C)CO)S3(=O)=O)cc1	-4	-20	.	.	.
COc1ccc(Cl)cc1NC(=O)COC(C)=O	.	.	5	11	0
Cn1c(=O)c2c(ncn2CC(=O)NCc2cccnc2)n(C)c1=O	-17	106*	9	-6	.
